In PubChem BioAssay (NCATS):
Inconclusive results are not listed. The source made the active and inactive calls. Calls come from the whole dose curve; as a rule, active = well fitted cell-killing curve with a large enough effect; inconclusive = small, poorly fitted or top-dose-only effect; inactive = no such curve, though single readings can be large or run the other way. Residues, ends and D or L forms follow the SMILES beside them. *: point of attachment. Cbz = O=C(OCc1ccccc1)*

Assay: qHTS of pediatric cancer cell lines to identify multiple opportunities for drug repurposing: Primary screen for Rh30 cells (AID 1347107); note: nearly all actives have a fitted effect of over 75% in size
Conditions: Rh30 rhabdomyosarcoma viability, CellTiter-Glo luminescence, 48 h; series mostly up to 46 µM; activity change, negative = cytotoxic: at the top concentration
Excerpt: Drug repurposing or repositioning has been offered as a strategy for drug development in oncology programs. This approach has special potential for childhood cancers and other rare or orphan diseases, where the expected return on new drug development has been a disincentive to pharmaceuticals.
In this project we exploit the poly-pharmacology of drugs to discover new indications via phenotypic screening of a panel of 19 well-characterized cell lines derived from solid tumors seen in children and adolescents. The goal is to identify approved drugs with previously unrecognized anticancer properties that has the potential to reveal new mechanisms and biological processes involved in carcinogenesis or drug resistance. We employed a titration-based paradigm (quantitative high-throughput screening or qHTS), where all compounds were tested at multiple concentrations for their effect on cell viability. Concentration-response curves (CRCs) were derived directly from the primary screen, and both potency and efficacy values were used to identify compounds with robust bioactivity profiles. We screened the NIH Chemical Genomics Center (NCGC) Pharmaceutical Collection (NPC) and Mechanism Interrogation Plate (MIPE) small molecule collections of approved and investigational compounds against these cell lines; and measured metabolically active cells after 48 hours of compound treatment as a proxy for cell viability.
Assay Submitter: Nathalia J. Martinez, National Center for Advancing Translational Sciences, National Institutes of Health, Rockville, MD, USA; email: natalia.martinez@nih.gov
[1] Shen, M et al. Quantitative high-throughput phenotypic screening of pediatric cancer cell lines identifies multiple opportunities for drug repurposing. Oncotarget 2017 Dec 19;9(4):4758-4772. PMID 29435139.
The cells were obtained from University of North Carolina (UNC), Pediatric Preclinical Testing Program (PPT), and Coriell Institute (CI).
qHTS cell viability assay:
Cells were assayed in growth media at a density of 500-1,000 cells/well. Five microliters of cells were dispensed into 1,536-well, white, solid-bottom, TC-treated plates (Greiner Bio One) using a multidrop dispenser and incubated at 37 degrees C, 5% CO2, under a humidified atmosphere for 5 hours. Twenty-three nanoliters of compounds and controls (neutral control DMSO or positive control bortezomib at final concentration of 2.3 µM) were subsequently transferred by Kalypsys pintool. For primary screens, the MIPE collection was tested at 11-point dilutions (final concentrations range from 0.78 nM to 46 µM) and the NPC collection at 8-point dilutions (final concentrations range from 0.59 nM to 46 µM). Compounds tested in follow-up screens were assayed at 11-point dilutions. Cells were incubated for 48 hours, followed by addition of 3 µL of CellTiter-Glo (Promega). After a 15 min incubation at room temperature, samples were analyzed for luminescence intensity using a ViewLux High-throughput CCD imager equipped with clear filters.
% is set by controls: 0 for no effect and ±100 for the full control effect; potency is the fitted concentration of half-maximal effect.

Structure (SMILES) | activity change, negative = cytotoxic | Potency
COc1ccc(C(C)=O)c(O)c1 | 16.4% (inactive) | –
OCc1ccccc1O[C@@H]1O[C@H](CO)[C@H](O)[C@H](O)[C@H]1O | 16.6% (inactive) | –
C#Cc1cccc(Nc2ncnc3cc(OCCOC)c(OCCO)cc23)c1 | -14.1% (inactive) | –
CS[C@H]1SC[C@@H]2C(=O)N(C)[C@H](C(C)C)C(=O)OC[C@H](NC(=O)c3cnc4ccccc4n3)C(=O)N[C@H](C)C(=O)N(C)[C@@H]1C(=O)N(C)[C@H](C(C)C)C(=O)OC[C@H](NC(=O)c1cnc3ccccc3n1)C(=O)N[C@H](C)C(=O)N2C | 12.8% (inactive) | –
CCC[C@H]1C[C@H](C(=O)N[C@@H]([C@@H]2O[C@@H](SC)[C@@H](O)[C@@H](O)[C@@H]2O)[C@H](C)Cl)N(C)C1 | 25.2% (inactive) | –
C[C@H]1O[C@H](O[C@H]2[C@H](O)[C@@H](O)[C@@H](O[C@H]3[C@H](O)[C@@H](O)C(O)O[C@H]3CO)O[C@H]2CO)[C@H](O)[C@@H](O)[C@H]1N[C@H]1C=C(CO)[C@@H](O)[C@H](O)[C@@H]1O (stereo not given in full) | 28% (inactive) | –
CC(C)C[C@@H](C=O)NC(=O)[C@H](CC(C)C)NC(=O)[C@H](CC(C)C)NC(=O)OCc1ccccc1 (Cbz-Leu-Leu-Leu-aldehyde) | – | 3.72 µM (active)
NC(=O)c1ncn([C@@H]2O[C@H](CO)[C@@H](O)[C@@H]2O)c1N | 7.49% (inactive) | –
CON=C(C(=O)N[C@@H]1C(=O)N2C(C(=O)O)=C(CSC(=O)c3ccco3)CS[C@H]12)c1csc(N)n1 | 19.8% (inactive) | –
c1ccc2c(Oc3nc(Nc4ccc(N5CCOCC5)cc4)c4ncn(C5CCCCC5)c4n3)cccc2c1 | 13.1% (inactive) | –
O=c1[nH]c(=O)n([C@H]2C[C@@H](O)[C@@H](CO)O2)cc1F | – | 2.35 µM (active)
CCN(CC)CCNC(=O)c1c(C)[nH]c(C=C2C(=O)Nc3ccc(F)cc32)c1C | – | 27 µM (active)
C[C@@H]1C(=O)O[C@H]2CC34[C@H]5C[C@@H](C(C)(C)C)C36[C@H](OC(=O)[C@@H]6O)O[C@@]4(C(=O)O5)[C@]21O (stereo not given in full) | 16.3% (inactive) | –
O=C(O)CCCCCC(=O)NN=C1CCCC1 | 20% (inactive) | –
O=C(c1ccc(F)cc1)N1CCC[C@H](c2nc(-c3ccc(F)cc3)no2)C1 | -2.59% (inactive) | –
CC[C@]12C=CCN3CC[C@@]4(c5cc([C@@]6(C(=O)OC)C[C@H]7C[C@@H](C(C)(F)F)CN(Cc8c6[nH]c6ccccc86)C7)c(OC)cc5N(C)[C@H]4[C@@](O)(C(=O)OC)[C@H]1OC(C)=O)[C@@H]32 | -2.07% (inactive) | –
O=C(C=CC=Cc1ccc2c(c1)OCO2)N1CCCCC1 | -0.453% (inactive) | –
C[C@H](NC(=O)C(C#N)=Cc1cccc(Br)n1)c1ccccc1 | – | 23.5 µM (active)
Cn1cc(CNCC2CCN(c3ncc(C(=O)NO)cn3)CC2)c2ccccc21 | – | 1.18 µM (active)
NC(=O)c1cccc(-c2cccc(OC(=O)NC3CCCCC3)c2)c1 | 26.1% (inactive) | –

Structure (SMILES) | activity change, negative = cytotoxic | Potency
CCCNC(=O)[C@H]1O[C@H]1C(=O)N[C@H](C(=O)N1CCC[C@@H]1C(=O)OC)C(C)CC (stereo not given in full) | – | 18.7 µM (active)
COc1cc(C(C)C)c(Oc2cnc(NC(CO)CO)nc2N)cc1I | 2.66% (inactive) | –
COc1ccc(S(=O)(=O)Nc2cccnc2Nc2ccc(O)cc2)cc1 | -4.29% (inactive) | –
C[C@H](NC(=O)Cc1cc(F)cc(F)c1)C(=O)N[C@H](C(=O)OC(C)(C)C)c1ccccc1 | -3.14% (inactive) | –
C=C[C@@H]1CN2CCC1C[C@H]2[C@H](O)c1ccnc2ccc(OC)cc12 (stereo not given in full) | 15.5% (inactive) | –
Cc1ccc(O)c(C(CCN(C(C)C)C(C)C)c2ccccc2)c1 (stereo not given) | 18.6% (inactive) | –
CC(C)(O)Cn1c(NC(=O)c2ccc(-c3cn[nH]c3)s2)nc2cc(CN3CCOCC3)ccc21 | 16.2% (inactive) | –
CC(=O)N[C@H]1[C@@H]([C@H](O)[C@H](O)CO)OC(C(=O)O)=C[C@@H]1N=C(N)N | 16.6% (inactive) | –
C[N+]1(C)[C@@H]2C[C@@H](OC(=O)C(O)(c3cccs3)c3cccs3)C[C@H]1[C@@H]1O[C@@H]12 | 17.4% (inactive) | –
CCCCCCCCCCCCc1ccc(S(=O)(=O)Nc2nncs2)cc1 | 0.638% (inactive) | –
Cc1cnc(Nc2ccc(N3CCN(C)CC3)cc2)nc1Nc1cccc(S(=O)(=O)NC(C)(C)C)c1 | – | 5.9 µM (active)
COC(=O)[C@@H]1CC2=CC(=O)CC[C@]2(C)[C@@]23O[C@@H]2C[C@@]2(C)[C@H](CC[C@@]24CCC(=O)O4)[C@@H]13 | 27.6% (inactive) | –
NC1=N[C@H]2[C@H](CS[C@H]2CCCCC(=O)O)N1 | 29.5% [at 16.1 µM] (inactive) | –
O=C1NC(=O)[C@@H](c2cn3c4c(cccc24)CCC3)[C@H]1c1c[nH]c2ccccc12 | 5.41% (inactive) | –
CC(=O)O[C@]1(C(C)=O)CC[C@H]2[C@@H]3C=C(C)C4=CC(=O)CC[C@]4(C)[C@@H]3CC[C@@]21C | -19.4% (inactive) | –
CC1=C(C(=O)Nc2cc3cn[nH]c3cc2F)C(c2ccc(Cl)cc2F)N=C(c2ccnc(Cl)c2)N1 (stereo not given) | 4.47% (inactive) | –
CC[C@H](CC[C@@H](C)[C@H]1CC[C@H]2[C@@H]3CC=C4C[C@@H](O)CC[C@]4(C)[C@@H]3CC[C@]12C)C(C)C | 6.67% (inactive) | –
CN(N=O)C(=O)N[C@H]1C(O)OC(CO)[C@@H](O)[C@H]1O (stereo not given in full) | 3.99% (inactive) | –
C[C@H](O)[C@@H]1C(=O)N2C(C(=O)O)=C(S[C@@H]3CN[C@H](CNS(N)(=O)=O)C3)[C@@H](C)[C@@H]12 | 22.5% (inactive) | –
OCCN1C[C@H](O)[C@@H](O)[C@H](O)[C@@H]1CO | 36% (inactive) | –
